# From PubChem BioAssay (EPA / NIEHS)
# Results filed as inconclusive are left out. The source made the active and inactive calls. How the source made its calls, unless noted: active means hit-call score of the fitted dose curve at least 0.9, where 1 is the maximum; inconclusive means response in the unintended direction; inactive means score below 0.9.
# Key:
# [1] = test system: DIO1 (gene 1733); test: CCTE_GLTED_hDIO1: CCTE's human Deiodinase 1 (DIO1) Inhibition Assay, Great Lakes Toxicology and Ecology Division (GLTED) Lab (AID 2283987);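 further: isolated human DIO1 enzyme in a cell-free setup rather than cells; enzyme activity read as free iodide liberated from substrate via Sandell-Kolthoff colorimetry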
# Summary of the method: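 Inhibition read as reduced iodide release: after 3 h of human DIO1 with chemical, free iodide is quantified colorimetrically (Sandell-Kolthoff cerium/arsenic reaction). Triplicate plates, DMSO baseline.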
# [2] = biological target: Nucleoli Translocation, AR (gene 367) (UniProt P10275); test: UPITT_HCI_U2OS_AR_TIF2_Nucleoli_Antagonist: University of Pittsburgh U2OS Androgen Receptor-Transcriptional Intermediary Factor 2 (AR-TIF2) Antagonism High Content Imaging Assay for Nucleoli Translocation (AID 2283997)
# Nucleoli Translocation, AR (gene 367), sequence (P10275 whole entry, looked up): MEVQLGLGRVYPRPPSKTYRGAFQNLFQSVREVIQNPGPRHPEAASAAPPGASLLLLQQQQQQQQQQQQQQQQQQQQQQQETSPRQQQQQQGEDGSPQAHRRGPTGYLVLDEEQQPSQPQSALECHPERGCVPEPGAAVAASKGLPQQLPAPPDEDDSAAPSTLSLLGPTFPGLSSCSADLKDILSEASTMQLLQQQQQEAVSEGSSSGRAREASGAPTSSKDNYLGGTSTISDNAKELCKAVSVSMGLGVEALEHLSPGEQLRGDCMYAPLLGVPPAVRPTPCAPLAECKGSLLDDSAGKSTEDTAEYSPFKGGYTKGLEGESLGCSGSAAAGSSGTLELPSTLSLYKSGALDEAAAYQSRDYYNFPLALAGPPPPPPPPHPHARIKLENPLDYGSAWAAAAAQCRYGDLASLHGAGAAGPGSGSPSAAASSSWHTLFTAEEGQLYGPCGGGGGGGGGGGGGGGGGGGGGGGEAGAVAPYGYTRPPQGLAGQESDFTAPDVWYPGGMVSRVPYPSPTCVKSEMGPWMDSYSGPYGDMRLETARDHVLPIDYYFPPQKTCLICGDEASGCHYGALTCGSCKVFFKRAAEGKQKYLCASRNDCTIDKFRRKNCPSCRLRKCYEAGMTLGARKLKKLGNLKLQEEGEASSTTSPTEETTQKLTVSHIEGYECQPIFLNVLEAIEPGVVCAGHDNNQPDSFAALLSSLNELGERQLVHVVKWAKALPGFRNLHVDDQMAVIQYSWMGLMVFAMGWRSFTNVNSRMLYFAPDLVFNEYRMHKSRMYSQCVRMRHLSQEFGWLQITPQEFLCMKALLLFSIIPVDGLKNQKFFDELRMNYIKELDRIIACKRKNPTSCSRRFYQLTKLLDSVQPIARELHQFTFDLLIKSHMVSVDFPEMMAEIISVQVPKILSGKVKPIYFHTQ
# Summary of the method: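 An antagonist-mode imaging screen: engineered U2OS (AR-RFP, TIF2-GFP) exposed to 20 uM compound, 0.2% DMSO. Activity reflects nucleolar red fluorescence change relative to DHT baseline.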
# [3] = biological target: Nucleoli Translocation, AR (gene 367) (UniProt P10275); test: UPITT_HCI_U2OS_AR_TIF2_Nucleoli_Agonist: University of Pittsburgh U2OS Androgen Receptor-Transcriptional Intermediary Factor 2 (AR-TIF2) Agonism High Content Imaging Assay for Nucleoli Translocation (AID 2283998)
# Summary of the method: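 Nucleolar translocation of AR-RFP, with TIF2-GFP coexpressed in human osteosarcoma U2OS, imaged by high-content fluorescence. Compounds tested singly at 20 uM final, confirmed in triplicate, then titrated 0.195–50 uM final; gain-of-signal relative to DMSO.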
# [4] = biological target: Ratio of Nucleoli Translocation and Cytoplasm, AR (gene 367) (UniProt P10275); test: UPITT_HCI_U2OS_AR_TIF2_Nucleoli_Cytoplasm_Ratio_Antagonist: University of Pittsburgh U2OS Androgen Receptor-Transcriptional Intermediary Factor 2 (AR-TIF2) Antagonism High Content Imaging Assay for Ratio of Nucleoli Translocation and Cytoplasm (AID 2283999);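 further: antagonists lower the DHT-driven ratio of nucleolar to cytoplasmic red signal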
# Ratio of Nucleoli Translocation and Cytoplasm, AR (gene 367), sequence (P10275 whole entry, looked up): as above
# Summary of the method: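 Compounds were added to U2OS cells carrying red-fluorescent AR and green-fluorescent TIF2, first at 20 uM, with hits confirmed in triplicate and titrated from 0.195 to 50 uM. Nucleolar versus cytoplasmic AR-RFP fluorescence was then quantified by imaging, with analysis relative to DHT.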
# [5] = biological target: Ratio of Nucleoli Translocation and Cytoplasm, AR (gene 367) (UniProt P10275); test: UPITT_HCI_U2OS_AR_TIF2_Nucleoli_Cytoplasm_Ratio_Agonist: University of Pittsburgh U2OS Androgen Receptor-Transcriptional Intermediary Factor 2 (AR-TIF2) Agonism High Content Imaging Assay for Ratio of Nucleoli Translocation and Cytoplasm (AID 2284000);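 further: hits raise the red nucleolar to cytoplasm ratio above vehicle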
# Summary of the method: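 Primary screen at 20 uM final (0.2% DMSO), then triplicate confirmation and dose-response from 0.195 to 50 uM final (0.5% DMSO). Cells: U2OS with AR-RFP and TIF2-GFP. Endpoint is the nucleoli/cytoplasm red-fluorescence ratio, gain-of-signal vs DMSO.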
# [6] = CCTE_Shafer_MEA_acute_spike_number: CCTE's Neural Acute Assay for Total Number of Spikes, Shafer Lab (AID 2284008; active means hit-call score of the fitted dose curve at least 0.9, where 1 is the maximum; inactive means score below 0.9;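 on AC50: curve fitted for decrease in spike count so AC50 reflects inhibitors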)
# Summary of the method: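 Total spike count from 40 min recordings before and during compound exposure (0.03-40 uM), given as per-well percent change. Cortical cultures from rat, DIV 13 or 15, 37 C; adaptive detection threshold 8x rms noise.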
# [7] = CCTE_Shafer_MEA_acute_firing_rate_mean: CCTE's Neural Acute Assay for Mean Firing Rate, Shafer Lab (AID 2284009; active means hit-call score of the fitted dose curve at least 0.9, where 1 is the maximum; inactive means score below 0.9;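 further: analyzed for loss of signal so actives lower firing rate relative to DMSO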)
# Summary of the method: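 Spontaneous spiking of primary rat cortical networks, DIV 13/15, 37 C. Compound 0.03-40 uM, n ≥3 wells; 40 min baseline vs 40 min treated. Endpoint fitted in loss-of-signal direction against DMSO.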
# [8] = CCTE_Shafer_MEA_acute_burst_number: CCTE's Neural Acute Assay for Single-Electrode Bursts, Shafer Lab (AID 2284013; active means hit-call score of the fitted dose curve at least 0.9, where 1 is the maximum; inactive means score below 0.9)
# Summary of the method: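 Burst totals were derived with adaptive spike detection (8x rms threshold) on filtered signals from rat cortical cultures; change relative to pre-treatment baseline after 40-min compound exposure (0.03-40 uM) was fitted in the negative direction against DMSO.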
# [9] = CCTE_Shafer_MEA_acute_burst_duration_mean: CCTE's Neural Acute Assay for Mean Burst Duration, Shafer Lab (AID 2284014; active means hit-call score of the fitted dose curve at least 0.9, where 1 is the maximum; inactive means score below 0.9;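 further: hits are decreases in mean burst duration relative to DMSO controls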)
# Summary of the method: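 Acute exposure of mature rat cortical networks (DIV 13 or 15) grown on microelectrode arrays to 0.03-40 uM compound. Mean burst duration compared with the 40-min pre-dose baseline over a 40-min post-dose recording at 37 C.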
# [10] = CCTE_Harrill_HTTr_Viability_MCF7: CCTE's 6-hour Cell Viability Assessment for the High-Throughput Transcriptomics (HTTr) Platform, in MCF-7 cells cultured in DMEM + 10% fetal bovine serum, Harrill Lab (AID 2284010; active means hit-call score of the fitted dose curve at least 0.9, where 1 is the maximum; inactive means score below 0.9)
# Summary of the method: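 Read-out is propidium iodide gain of signal by high-content imaging, reflecting membrane integrity loss. Measurements are taken 6 h after dosing, eight concentrations per chemical, with DMSO serving as baseline for bidirectional curve fitting.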
# [11] = CCTE_Harrill_HTTr_CellCount_MCF7: CCTE's Cell Proliferation Assessment for the High-Throughput Transcriptomics (HTTr) Platform, Harrill Lab (AID 2284012);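 further: cells exposed to compound for six hours; intended direction is loss of nuclei count meaning fewer cells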
# Summary of the method: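 Cell count served as viability reporter: loss of Hoechst-stained nuclei, counted by high content imaging, marks decreased growth or survival. Exposure was 6 h in MCF-7 cells across eight concentrations, with DMSO as baseline.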
# [12] = biological target: Thyroid hormone receptor alpha (Rattus norvegicus) + Thyroid hormone receptor beta (Rattus norvegicus) (UniProt P18113+P63059); test: TOX21_TR_LUC_GH3_Agonist_Followup: Tox21 GH3 Thyroid Hormone Receptor Agonism Luciferase Follow-Up Assay (AID 2283939)
# Thyroid hormone receptor alpha (Rattus norvegicus) + Thyroid hormone receptor beta (Rattus norvegicus), sequence (P63059 whole entry, looked up): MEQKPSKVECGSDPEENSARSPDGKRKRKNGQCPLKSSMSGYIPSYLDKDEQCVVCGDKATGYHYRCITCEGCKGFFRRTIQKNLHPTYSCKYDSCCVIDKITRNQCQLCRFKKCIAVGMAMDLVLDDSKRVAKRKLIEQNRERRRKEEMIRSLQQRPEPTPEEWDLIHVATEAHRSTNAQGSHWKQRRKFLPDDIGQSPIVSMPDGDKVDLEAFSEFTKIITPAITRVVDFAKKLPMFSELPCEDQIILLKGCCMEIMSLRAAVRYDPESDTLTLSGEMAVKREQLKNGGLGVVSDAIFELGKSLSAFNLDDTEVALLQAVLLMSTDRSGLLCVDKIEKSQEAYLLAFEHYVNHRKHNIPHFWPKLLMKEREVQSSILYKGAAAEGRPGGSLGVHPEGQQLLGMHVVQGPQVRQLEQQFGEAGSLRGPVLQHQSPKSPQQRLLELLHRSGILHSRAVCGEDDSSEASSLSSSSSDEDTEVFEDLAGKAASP
# Thyroid hormone receptor alpha (Rattus norvegicus) + Thyroid hormone receptor beta (Rattus norvegicus), sequence (P18113 whole entry, looked up): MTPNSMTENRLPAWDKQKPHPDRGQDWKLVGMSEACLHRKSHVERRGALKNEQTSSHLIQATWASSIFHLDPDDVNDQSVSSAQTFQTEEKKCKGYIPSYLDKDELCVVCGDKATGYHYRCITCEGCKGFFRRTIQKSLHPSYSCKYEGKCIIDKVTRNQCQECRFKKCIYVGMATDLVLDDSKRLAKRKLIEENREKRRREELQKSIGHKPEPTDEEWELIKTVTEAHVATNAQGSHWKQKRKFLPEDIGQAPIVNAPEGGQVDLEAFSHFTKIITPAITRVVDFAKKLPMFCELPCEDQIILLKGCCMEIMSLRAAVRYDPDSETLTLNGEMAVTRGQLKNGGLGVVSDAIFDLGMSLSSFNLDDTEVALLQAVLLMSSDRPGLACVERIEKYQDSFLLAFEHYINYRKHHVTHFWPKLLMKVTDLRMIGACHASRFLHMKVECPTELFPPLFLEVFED
# Summary of the method: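 Agonist-mode confirmatory run: 15 concentrations (5 nM to 92 uM final) on GH3 rat pituitary cells, 24 h at 37C/5% CO2, T3 as positive control. Luminescence read with ONE-Glo after 30 min.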
# [13] = biological target: THRA (gene 7067) (UniProt P10827); test: TOX21_TRA_COA_Agonist_Followup_ratio: Tox21 Thyroid Hormone Receptor alpha Agonism through Coactivator Recruitment Follow-Up Assay, Ratio (AID 2283948; active means hit-call score of the fitted dose curve at least 0.9, where 1 is the maximum; inactive means score below 0.9)
# THRA (gene 7067), sequence (P10827 whole entry, looked up, the tested form may be a part): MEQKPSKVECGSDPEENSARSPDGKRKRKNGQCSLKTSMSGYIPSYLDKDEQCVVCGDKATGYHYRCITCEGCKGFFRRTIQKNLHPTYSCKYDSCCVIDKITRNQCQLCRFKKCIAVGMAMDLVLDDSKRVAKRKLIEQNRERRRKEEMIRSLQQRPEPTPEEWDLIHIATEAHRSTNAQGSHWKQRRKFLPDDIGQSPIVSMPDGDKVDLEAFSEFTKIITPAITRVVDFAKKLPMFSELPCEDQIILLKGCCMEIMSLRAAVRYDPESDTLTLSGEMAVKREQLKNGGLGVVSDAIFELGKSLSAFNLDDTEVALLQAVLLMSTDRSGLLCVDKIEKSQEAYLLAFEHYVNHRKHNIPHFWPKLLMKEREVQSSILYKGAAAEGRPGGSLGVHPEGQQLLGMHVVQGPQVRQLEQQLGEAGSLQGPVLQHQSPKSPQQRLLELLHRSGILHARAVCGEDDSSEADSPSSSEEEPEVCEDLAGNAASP
# Summary of the method: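 Cell-free TR-FRET coactivator recruitment: GST-tagged TRα LBD (2.5 nM) with 0.10% BSA was incubated with compound, then fluorescein-SRC-2 peptide (200 nM) and Tb-anti-GST antibody (2 nM) added. 520:495 nm ratio normalized to DMSO (0%) and T3 (100%).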
# [14] = biological target: THRB (gene 7068) (UniProt P10828); test: TOX21_TRB_BLA_Agonist_Followup_ratio: Tox21 Thyroid Hormone Receptor beta Agonism Beta-lactamase (BLA) Follow-Up Assay, Ratio (AID 2283954)
# THRB (gene 7068), sequence (P10828 whole entry, looked up, the tested form may be a part): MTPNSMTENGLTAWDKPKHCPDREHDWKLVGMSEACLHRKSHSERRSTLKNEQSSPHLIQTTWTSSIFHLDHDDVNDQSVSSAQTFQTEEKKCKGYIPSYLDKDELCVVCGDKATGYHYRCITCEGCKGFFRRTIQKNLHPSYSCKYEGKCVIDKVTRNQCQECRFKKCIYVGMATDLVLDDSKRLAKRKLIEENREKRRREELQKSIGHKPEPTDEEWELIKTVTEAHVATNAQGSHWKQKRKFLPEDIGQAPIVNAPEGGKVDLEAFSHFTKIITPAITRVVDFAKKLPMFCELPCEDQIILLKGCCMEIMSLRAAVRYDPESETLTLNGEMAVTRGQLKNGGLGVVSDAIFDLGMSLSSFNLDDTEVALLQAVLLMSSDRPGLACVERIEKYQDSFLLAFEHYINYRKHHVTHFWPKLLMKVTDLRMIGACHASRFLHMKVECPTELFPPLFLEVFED
# Summary of the method: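 Agonist mode: compounds (11-point, triplicate) incubated 18 h with HEK293T cells carrying GAL4-DBD/human TRβ-LBD and UAS-β-lactamase. Blue/green (460/530 nm) FRET ratio read after 2 h CCF4-AM loading; CellTiter-Glo viability run in the same plates.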
# [15] = biological target: THRB (gene 7068) (UniProt P10828); test: TOX21_TRB_COA_Agonist_Followup_ratio: Tox21 Thyroid Hormone Receptor beta Agonism through Coactivator Recruitment Follow-Up Assay, Ratio (AID 2283963; active means hit-call score of the fitted dose curve at least 0.9, where 1 is the maximum; inactive means score below 0.9)
# Summary of the method: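 First, the GST-fused TRβ ligand-binding domain (5.0 nM) was incubated with test compound in 0.10% BSA. Next, fluorescein-tagged SRC-2 peptide (200 nM) and terbium anti-GST antibody (2 nM) were added. Finally, TR-FRET emission ratios were normalized against DMSO and T3 controls.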
# [16] = biological target: Retinoic acid receptor RXR-alpha (Homo sapiens) (UniProt P19793); test: TOX21_TR_RXR_BLA_Agonist_Followup_ratio: Tox21 Thyroid Hormone Receptor beta Retinoid X Receptor alpha (RXRa) Agonism Beta-lactamase (BLA) Follow-Up Assay, Ratio (AID 2283968)
# Retinoic acid receptor RXR-alpha (Homo sapiens), sequence (P19793 whole entry, looked up): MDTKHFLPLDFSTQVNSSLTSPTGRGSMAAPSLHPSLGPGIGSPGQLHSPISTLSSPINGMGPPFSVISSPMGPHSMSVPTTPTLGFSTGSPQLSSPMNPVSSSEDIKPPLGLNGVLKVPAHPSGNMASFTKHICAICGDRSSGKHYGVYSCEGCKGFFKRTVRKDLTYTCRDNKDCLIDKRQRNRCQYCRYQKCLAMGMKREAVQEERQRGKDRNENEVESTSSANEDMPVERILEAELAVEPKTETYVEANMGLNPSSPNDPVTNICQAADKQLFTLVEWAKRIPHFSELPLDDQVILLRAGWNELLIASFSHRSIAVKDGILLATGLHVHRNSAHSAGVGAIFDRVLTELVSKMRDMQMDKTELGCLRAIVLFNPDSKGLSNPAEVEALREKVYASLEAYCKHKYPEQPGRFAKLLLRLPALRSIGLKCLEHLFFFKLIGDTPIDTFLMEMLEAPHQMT
# Summary of the method: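 Cells were first allowed to attach for 5 h, after which compounds in DMSO were pinned at 11 concentrations and incubated 16 h at 37C. LiveBLAzer CCF4-AM substrate was then added for 2 h at room temperature before reading 460 and 530 nm fluorescence.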
# [17] = TOX21_TR_RXR_BLA_Agonist_Followup_viability: Viability Assessment in the Tox21 Thyroid Hormone Receptor beta Retinoid X Receptor alpha (RXRa) Agonism Beta-lactamase (BLA) Follow-Up Assay (AID 2283970)
# Summary of the method: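 Viability counter-screen run alongside the RXRa bla follow-up: HEK293T reporter cells were treated for 16h at 37C in stripped-serum medium, then ATP was quantified by luciferase-coupled CellTiter-Glo. Decreased signal relative to DMSO marked cytotoxicity.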
# [18] = TOX21_PR_BLA_Followup_Antagonist_viability: Viability Assessment in the Tox21 HEK293 Progesterone Receptor (PR) Antagonism Beta-lactamase Follow-Up Assay (AID 2283936);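 further: cells exposed to compound with R5020 agonist for 16 h; hits lower the luminescence signal meaning cytotoxicity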
# Summary of the method: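 PR-UAS-bla HEK293T cells in medium with 2% charcoal-stripped FBS were treated with compounds plus R5020 for 16 hr at 37C. After the beta-lactamase read, CellTiter-Glo was added to the same wells and luminescence read after 30 min at room temperature.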
# [19] = biological target: PGR (gene 5241) (UniProt P06401); test: TOX21_PR_LUC_Followup_Antagonist: Tox21 HEK293 Progesterone Receptor (PR) Antagonism Luciferase Follow-Up Assay (AID 2283938);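 further: curve fitted upward as signal gain over DMSO baseline despite antagonist label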
# PGR (gene 5241), sequence (P06401 whole entry, looked up): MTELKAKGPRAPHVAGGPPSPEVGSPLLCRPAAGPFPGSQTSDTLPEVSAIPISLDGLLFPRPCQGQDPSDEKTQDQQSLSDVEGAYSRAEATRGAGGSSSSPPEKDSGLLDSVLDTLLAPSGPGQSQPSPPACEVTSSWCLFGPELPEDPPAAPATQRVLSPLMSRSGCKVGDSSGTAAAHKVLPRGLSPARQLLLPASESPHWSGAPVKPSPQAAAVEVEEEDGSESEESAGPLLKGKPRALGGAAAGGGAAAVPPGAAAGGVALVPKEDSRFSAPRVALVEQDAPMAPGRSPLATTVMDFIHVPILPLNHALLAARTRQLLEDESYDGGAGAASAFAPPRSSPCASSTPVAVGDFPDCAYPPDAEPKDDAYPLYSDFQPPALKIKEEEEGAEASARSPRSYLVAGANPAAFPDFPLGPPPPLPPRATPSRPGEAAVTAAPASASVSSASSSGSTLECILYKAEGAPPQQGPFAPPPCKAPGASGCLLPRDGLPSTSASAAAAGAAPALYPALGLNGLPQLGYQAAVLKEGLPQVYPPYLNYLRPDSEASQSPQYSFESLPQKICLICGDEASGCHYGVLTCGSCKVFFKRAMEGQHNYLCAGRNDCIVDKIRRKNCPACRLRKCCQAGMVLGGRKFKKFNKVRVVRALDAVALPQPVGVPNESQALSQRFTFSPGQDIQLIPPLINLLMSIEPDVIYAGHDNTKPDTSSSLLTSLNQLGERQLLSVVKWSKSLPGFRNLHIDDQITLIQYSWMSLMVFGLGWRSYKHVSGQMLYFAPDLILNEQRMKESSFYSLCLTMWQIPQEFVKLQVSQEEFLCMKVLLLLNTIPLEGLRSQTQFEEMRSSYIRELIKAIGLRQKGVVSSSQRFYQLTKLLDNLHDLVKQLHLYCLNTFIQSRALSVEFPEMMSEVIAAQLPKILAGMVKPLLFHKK
# Summary of the method: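 Luminescence from ONE-Glo was measured 30 min after reagent addition, following 16 h exposure of HEK293-PR-A-luc cells (3,000/well, plated 5 h earlier) to DMSO-dissolved compounds at 37C; DMSO served as baseline.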
# [20] = TOX21_PR_LUC_Followup_Agonist_viability: Viability Assessment in the Tox21 HEK293 Progesterone Receptor (PR) Agonism Luciferase Follow-Up Assay (AID 2283941);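 further: loss of signal means cytotoxicity so actives lower viability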
# Summary of the method: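 Multiplexed viability endpoint of the PR agonist luciferase follow-up: HEK293-PR-A-luc cells treated 16 h at 37C, with viability scored as decrease in CellTiter-Glo ATP signal.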
smiles,measurement,setting,value
O=C(Cl)C(F)(F)C(F)(F)C(F)(F)C(F)(F)C(F)(F)C(F)(F)C(F)(F)C(F)(F)F,AC50,[1],165 µM (active)
O=C(O)C=C(C(F)(F)F)C(F)(F)F,AC50,[1],20.2 µM (active)
CCCCCCOC(=O)c1ccccc1O,outcome,[2],inactive
same,outcome,[3],inactive
same,outcome,[4],inactive
same,outcome,[5],inactive
same,outcome,[6],inactive
same,outcome,[7],inactive
same,outcome,[8],inactive
same,outcome,[9],inactive
CCCCCCCOC(=O)c1ccccc1C(=O)OCCCCCCC,outcome,[10],inactive
same,outcome,[11],inactive
C1COCCN1,outcome,[10],inactive
O=S(=O)(O)c1ccc2ccccc2c1,outcome,[12],inactive
same,outcome,[13],inactive
same,outcome,[14],inactive
same,outcome,[15],inactive
same,outcome,[16],inactive
same,outcome,[17],inactive
same,outcome,[10],inactive
Nc1ccc(S(=O)(=O)Nc2nccs2)cc1,outcome,[17],inactive
same,outcome,[10],inactive
same,outcome,[11],inactive
CN(C)Cc1ccccc1O,outcome,[2],inactive
same,outcome,[3],inactive
same,outcome,[4],inactive
same,outcome,[5],inactive
CC/C=C\CCOC(C)=O,outcome,[10],inactive
C#C[C@]1(O)CC[C@H]2[C@@H]3CCc4cc(OC)ccc4[C@H]3CC[C@@]21C,outcome,[18],inactive
same,outcome,[19],inactive
same,outcome,[20],inactive
same,outcome,[10],inactive
same,outcome,[11],inactive
C(=C(c1ccccc1)c1ccccc1)c1ccccc1,outcome,[18],inactive
same,AC50,[19],32.3 µM (active)
CNC(=S)NC,outcome,[2],inactive
same,outcome,[4],inactive
same,outcome,[10],inactive
same,outcome,[11],inactive
CCCCCCC(C)OC(=O)CCCCC(=O)OC(C)CCCCCC (centres undefined),outcome,[2],inactive
same,outcome,[5],inactive
C=CC(=O)OCC(F)(F)C(F)(F)C(F)(F)C(F)(F)COC(=O)C=C,AC50,[1],5.82 µM (active)
CCCCC(CC)COP(=O)(O)OCC(CC)CCCC (centres undefined),AC50,[6],6.52 nM (active)
same,AC50,[7],6.51 nM (active)
same,AC50,[8],3 nM (active)
same,outcome,[9],inactive
O=C(O)C(F)(F)C(F)(F)C(F)(F)C(F)(F)C(F)(F)C(F)(F)C(F)(F)C(F)(F)C(F)(F)C(F)F,AC50,[1],88.7 µM (active)
O=C(O)C(F)(F)C(F)(F)C(F)(F)C(F)(F)C(F)(F)C(F)(F)C(F)(F)C(F)(F)C(F)(F)C(F)(F)C(F)(F)C(F)(F)C(F)(F)F,AC50,[1],23.7 µM (active)
O=C(O)C(F)(F)C(F)(F)C(F)(F)C(F)(F)C(F)(F)C(F)(F)C(F)(F)C(F)(F)C(F)(F)C(F)(F)C(F)(F)C(F)(F)F,AC50,[1],39 µM (active)
O=C(O)C(F)(F)C(F)(F)C(F)(F)C(F)(F)C(F)(F)C(F)(F)C(F)(F)C(F)(F)Cl,outcome,[1],inactive
CC(CCl)OP(=O)(OC(C)CCl)OC(C)CCl (centres undefined),outcome,[10],inactive
same,outcome,[11],inactive
OC[C@@H](O)[C@@H](O)[C@H](O)[C@@H](O)CO,outcome,[10],inactive
same,outcome,[11],inactive
CCN(Cc1cccc(S(=O)(=O)O)c1)c1ccc(C(=C2C=CC(=[N+](CC)Cc3cccc(S(=O)(=O)O)c3)C=C2)c2ccc(O)cc2S(=O)(=O)[O-])cc1,AC50,[1],65 µM (active)
same,outcome,[10],inactive
same,outcome,[11],inactive
[Co],outcome,[2],inactive
same,outcome,[3],inactive
same,outcome,[5],inactive
CCCCCC=O,outcome,[10],inactive
CC(Cc1ccc(O)c(O)c1)C(C)Cc1ccc(O)c(O)c1 (centres undefined),AC50,[1],6.62 µM (active)
same,outcome,[10],inactive
same,outcome,[11],inactive
